Source: PubChem BioAssay (NCATS)
Where “and” joins values, the source holds several entries; their conditions need not be identical. Equal entries are not always repeated. Inconclusive results are not listed. A call without a number means that no potency is given here. More than one record can exist for a structure, and the calls need not agree. Calls of active or inactive are those of the source. Calls follow the shape of the dose curve; as a rule, active = well fitted curve in the direction sought with a large enough effect; inconclusive = small, poorly fitted or top-dose-only effect, or another doubt; inactive = no such curve, though single readings can be large; an effect the other way counts as inactive or inconclusive.

Key:
[1] = system: W2; assay: qHTS profiling for inhibitors of Plasmodium falciparum proliferation (AID 504749); also: nearly all actives have a fitted effect of over 60% in size; settings: P. falciparum in erythrocytes, SYBR Green DNA, 72 h; series mostly up to 28.7 µM
Outline: (§1)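 In a 72 h erythrocytic culture (37 C, humidified, 5% CO2) at 2.5% hematocrit and 0.3% starting parasitemia, compounds were tested; SYBR Green I in detergent lysis buffer stained parasite DNA overnight.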

[2] = system: CRL-7250; assay: Cytotoxic Profiling of Annotated Libraries Using Quantitative High-Throughput Screening (AID 1296008); settings: Five cell lines viability, CellTiter-Glo ATP luminescence, 48-72 h; max response: stronger effect = lower value; also: nearly all actives have a fitted effect of over 60% in size
Outline: (§2)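 Cytotoxicity was measured as CellTiter-Glo ATP luminescence, read after 10 min at room temperature. Compound treatment of the cells lasted 48 or 72 hr at 37 degrees Celsius in a qHTS format.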

[3] = system: HEK293; assay: as above; settings: Five cell lines viability, CellTiter-Glo ATP luminescence, 48-72 h; max response: stronger effect = lower value
Outline: as §2

[4] = system: HaCat; assay: as above; settings: Five cell lines viability, CellTiter-Glo ATP luminescence, 48-72 h; max response: stronger effect = lower value
Outline: as §2

[5] = system: KB-3-1; assay: as above; settings: Five cell lines viability, CellTiter-Glo ATP luminescence, 48-72 h; max response: stronger effect = lower value
Outline: as §2

[6] = system: NIH3T3; assay: as above; settings: Five cell lines viability, CellTiter-Glo ATP luminescence, 48-72 h; max response: stronger effect = lower value
Outline: as §2

[7] = system: HACAT; assay: qHTS assay to identify novel small-molecules to repurpose for Merkel cell carcinoma treatment (AID 1296009); settings: MCC and control cell lines, CellTiter-Glo viability, 72 h; at 44.8 µM (top of the series) unless noted; also: nearly all actives have a fitted effect of over 60% in size
Outline: (§3)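 Cell viability measured by CellTiter-Glo following 72 hr compound treatment at 37 degree celsius, with NPC and MIPE libraries tested in 8- and 11-point concentration series.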

[8] = system: MCC-13; assay: as above; settings: MCC and control cell lines, CellTiter-Glo viability, 72 h; series mostly up to 46 µM
Outline: as §3

[9] = system: MCC-26; assay: as above; settings: MCC and control cell lines, CellTiter-Glo viability, 72 h; series mostly up to 46 µM
Outline: as §3

[10] = system: MKL-1; assay: as above; settings: MCC and control cell lines, CellTiter-Glo viability, 72 h; series mostly up to 46 µM
Outline: as §3

[11] = system: MKL-2; assay: as above; settings: MCC and control cell lines, CellTiter-Glo viability, 72 h; series mostly up to 46 µM
Outline: as §3

[12] = system: NIH3T3; assay: as above; settings: MCC and control cell lines, CellTiter-Glo viability, 72 h; at 44.8 µM (top of the series) unless noted
Outline: as §3

[13] = system: UISO; assay: as above; settings: MCC and control cell lines, CellTiter-Glo viability, 72 h; series mostly up to 46 µM
Outline: as §3

[14] = system: WaGa; assay: as above; settings: MCC and control cell lines, CellTiter-Glo viability, 72 h; series mostly up to 46 µM
Outline: as §3

[15] = system: C33A; assay: Primary qHTS to identify gynecologic anti-cancer compounds using libraries of approved drugs and bioactive compounds (AID 1345084); settings: Gynecologic cancer cell panel viability, ATPlite luminescence, 48 h; series mostly up to 57.5 µM; also: nearly all actives have a fitted effect of over 55% in size
Outline: (§4)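 Cytotoxicity screen measuring ATP content by luciferase luminescence. Each compound is applied at five concentrations for 48 h at 37 C with 5% CO2.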

[16] = system: CAOV3; assay: as above; settings: Gynecologic cancer cell panel viability, ATPlite luminescence, 48 h; series mostly up to 57.5 µM
Outline: as §4

[17] = system: CASKI; assay: as above; settings: Gynecologic cancer cell panel viability, ATPlite luminescence, 48 h; series mostly up to 57.5 µM
Outline: as §4

[18] = system: Es-2; assay: as above; settings: Gynecologic cancer cell panel viability, ATPlite luminescence, 48 h; series mostly up to 57.5 µM
Outline: as §4

[19] = system: TAB165; assay: qHTS profiling for inhibitors of Plasmodium falciparum proliferation (AID 504749); also: nearly all actives have a fitted effect of over 60% in size; settings: P. falciparum in erythrocytes, SYBR Green DNA, 72 h; series mostly up to 28.7 µM
Outline: as §1

[20] = system: HEK293T; assay: qHTS assay to identify novel small-molecules to repurpose for Merkel cell carcinoma treatment (AID 1296009); settings: MCC and control cell lines, CellTiter-Glo viability, 72 h; at 44.8 µM (top of the series); also: nearly all actives have a fitted effect of over 60% in size
Outline: as §3
Potency is read from the fitted curve at half-maximal effect.

NS(=O)(=O)c1cc2c(cc1Cl)NC=NS2(=O)=O
Potency [1]: inactive
max response [2]: -0.778% (inactive) and -4.67% (inactive)
max response [3]: -4.01% (inactive) and 0.386% (inactive)
max response [4]: -11.6% (inactive)
outcome [4]: inactive
max response [5]: -5.96% (inactive)
outcome [5]: inactive
max response [6]: 3.94% (inactive)
outcome [6]: inactive
outcome [7]: inactive
Potency [8]: inactive
Potency [9]: inactive
Potency [10]: inactive
Potency [11]: inactive
outcome [12]: inactive
Potency [13]: inactive
Potency [14]: inactive
Potency [15]: inactive
Potency [16]: inactive
Potency [17]: inactive
Potency [18]: inactive

COc1cc(F)c(F)c(Nc2ccc(I)cc2F)c1NS(=O)(=O)C1(C[C@H](O)CO)CC1
Potency [2]: 5.8 µM (active)
max response [2]: -24.3% (inactive)
outcome [5]: inactive
max response [6]: -9.12% (inactive)
Potency [8]: inactive
Potency [9]: inactive
Potency [10]: inactive
Potency [11]: inactive
Potency [13]: inactive
Potency [14]: inactive
Potency [15]: inactive
Potency [17]: inactive

S=C(NCc1ccc2c(c1)OCO2)N1CCN(c2ncnc3c2oc2ccccc23)CC1
Potency [2]: 1.46 µM (active)
max response [2]: -64.3% (inactive)
Potency [3]: 340 nM (active) and 4.11 µM (active)
max response [4]: -0.756% (inactive) and -9.04% (inactive)
max response [6]: -27.2% (inactive)
Potency [8]: inactive
Potency [9]: inactive

CCc1ccc(CCOc2ccc(CC3SC(=O)NC3=O)cc2)nc1 (centres undefined)
Potency [19]: inactive
Potency [1]: inactive
max response [2]: -4.18% (inactive) and 2.83% (inactive)
max response [3]: -6.03% (inactive)
outcome [3]: inactive
outcome [4]: inactive
max response [5]: -8.26% (inactive) and 7.14% (inactive)
max response [6]: 0.801% (inactive)
outcome [6]: inactive
outcome [7]: inactive
outcome [20]: inactive
Potency [8]: inactive
Potency [9]: inactive
Potency [10]: inactive
Potency [11]: inactive
outcome [12]: inactive
Potency [13]: inactive
Potency [14]: inactive
Potency [15]: inactive
Potency [16]: inactive
Potency [17]: inactive
Potency [18]: inactive

Cc1cnc(Nc2ccc(OCCN3CCCC3)cc2)nc1Nc1cccc(S(=O)(=O)NC(C)(C)C)c1
Potency [2]: 3.72 µM (active)
Potency [3]: 5.17 µM (active)
max response [3]: 0.504% (inactive)
Potency [5]: 6.51 µM (active)
max response [5]: 5.89% (inactive)
outcome [6]: inactive
Potency [8]: inactive
Potency [10]: inactive
outcome [12]: inactive
Potency [13]: inactive
Potency [14]: inactive
Potency [16]: 10 µM (active)
Potency [17]: 14.1 µM (active)

O=C(O)CCc1ccc(NCc2cccc(Oc3ccccc3)c2)cc1
max response [2]: 4.81% (inactive)
outcome [3]: inactive
max response [4]: -7.54% (inactive)
outcome [4]: inactive
max response [5]: -3.52% (inactive) and 6.14% (inactive)
outcome [6]: inactive
outcome [7]: inactive
outcome [20]: inactive
Potency [9]: inactive
activity change, negative = cytotoxicity [10]: -1.7% [at 0.00266 µM] (inactive)
Potency [15]: inactive
Potency [17]: inactive

O=c1[nH]c(-c2ccc(C(F)(F)F)cc2)nc2c1CSCC2
max response [2]: -16.3% (inactive)
max response [3]: 1.09% (inactive)
max response [4]: -17.6% (inactive) and -9.05% (inactive)
max response [5]: 9.93% (inactive)
outcome [5]: inactive
max response [6]: -7.54% (inactive)
Potency [8]: inactive
Potency [9]: inactive
Potency [10]: inactive
Potency [11]: inactive
Potency [14]: inactive
Potency [18]: 28.2 µM (active)

CN(C(=O)c1ccc(F)cc1C(F)(F)F)C1CCN(c2nnc(-c3ccnn3C)c3ccccc23)CC1
max response [2]: -27.2% (inactive) and -23.7% (inactive)
max response [3]: -60.8% (inactive)
max response [4]: -6.53% (inactive)
outcome [4]: inactive
max response [5]: -19.8% (inactive)
max response [6]: -30.1% (inactive) and 3.56% (inactive)
outcome [7]: inactive
Potency [8]: inactive
Potency [9]: inactive
Potency [10]: inactive
Potency [11]: inactive
Potency [13]: inactive
Potency [14]: inactive
Potency [15]: inactive
Potency [16]: inactive
Potency [17]: inactive
Potency [18]: inactive

O=C(O)COCCN1CCN(C(c2ccccc2)c2ccc(Cl)cc2)CC1 (centres undefined)
max response [2]: -0.386% (inactive)
max response [3]: 0.378% (inactive) and -0.675% (inactive)
max response [4]: -5.21% (inactive) and -2.14% (inactive)
max response [5]: 6.76% (inactive) and 8.88% (inactive)
max response [6]: -0.466% (inactive)
outcome [6]: inactive
Potency [8]: inactive
Potency [9]: inactive
Potency [10]: inactive
Potency [11]: inactive
outcome [12]: inactive
Potency [13]: inactive
Potency [14]: inactive
Potency [15]: inactive
Potency [16]: inactive
Potency [17]: inactive
Potency [18]: inactive

Cn1cnc([N+](=O)[O-])c1Sc1ncnc2nc[nH]c12
Potency [19]: 11.2 µM (active)
Potency [2]: 3.4 µM (active) and 10.6 µM (active)
Potency [3]: 10.5 µM (active)
Potency [4]: 2.7 µM (active) and 15 µM (active) and 11.8 µM (active)
Potency [5]: 2.96 µM (active)
Potency [6]: 3.82 µM (active) and 7.5 µM (active) and 5.9 µM (active)
Potency [8]: 4.28 µM (active) and 6.68 µM (active)
Potency [9]: inactive
Potency [10]: 10.8 µM (active) and inactive
Potency [11]: 12.1 µM (active)
Potency [14]: 1.91 µM (active)
Potency [15]: 8.91 µM (active) and 7.94 µM (active)
Potency [16]: inactive
Potency [17]: 1.26 µM (active) and 3.55 µM (active)
Potency [18]: 3.16 µM (active) and 10 µM (active)

O=C(NOC[C@H](O)CO)c1ccc(F)c(F)c1Nc1ccc(I)cc1F
Potency [2]: 3.32 µM (active) and 3.66 µM (active)
outcome [3]: inactive
Potency [4]: 8.33 µM (active) and 23.1 nM (active)
max response [5]: 4.78% (inactive) and 5.99% (inactive)
Potency [6]: 6.51 µM (active)
outcome [20]: inactive
Potency [9]: inactive
Potency [15]: inactive
Potency [17]: inactive

Cc1cc(C=c2sc3nc4ccccc4n3c2=O)c(C)n1-c1ccccc1
max response [2]: -1.5% (inactive)
max response [3]: -0.0904% (inactive)
outcome [4]: inactive
max response [5]: 1.4% (inactive)
max response [6]: -1.17% (inactive)
outcome [7]: inactive
Potency [8]: inactive
Potency [9]: inactive
Potency [10]: inactive
Potency [11]: inactive
Potency [13]: inactive
Potency [14]: inactive
